# Measured values reported in PubChem BioAssay (NCI).
# This is part of a sample that, as a whole, favours compounds with a hit. Of some 83,000 tested, about 20% had one in any assay.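 48-hour exposure, single concentration, 96-well plates; percent growth endpoint where 0 means no net growth. Active: below 10.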 Values without a mark were called inactive. Calls of active or inactive are those of the source.
# Test system: LOX IMVI melanoma
# Experiment: NCI-60 one-dose screen, 48 h (100 = growth as untreated, 0 = no growth, -100 = all killed)
# Settings: 10 µM unless noted
row,SMILES,growth
1,Clc1ccc2c(OCCCN3CCOCC3)c3oc4ccccc4c3nc2c1,12.9%
2,O=C(c1ccc(O)cc1)C1[C@H](c2ccc(Cl)cc2)[C@@H](c2ccccc2)NC12C(=O)Nc1ccc(Cl)cc12 (stereo partly drawn),26.8%
3,Nc1cc(-c2c[nH]c3ccccc23)nc2cc(-c3c[nH]c4ccccc34)nn12,-25.2% (active)
4,Oc1c(Cl)cc(Cl)c2ccc(CN3CCCCC3)nc12,31.7%
5,CN(C)CCCOc1c2ccc(Cl)cc2nc2c1oc1ccccc12,-84.8% (active)
6,COC1CCN(Cc2ccc3c(NNC(=O)c4cnccn4)nc4cc(F)ccc4n23)C1 (stereo not drawn),5.96% (active)
7,CC(C)NC(=O)c1cc(-c2ccc(NC(=O)Nc3ccc(N4CCOCC4)c(C(F)(F)F)c3)cc2)nc2cccnc12,47.9%
8,O=C(CSc1nccc(=O)[nH]1)Nc1ccc(-c2nc3ccccc3[nH]2)cc1,96.9%
